# Hits are enriched below; roughly 3.6% of the tested compounds scored in any of these assays.
# HSF1 inh = HSF1 inhibition; NIH3T3-HGL HSE-luciferase, MG132-induced, luminescence 8 h; active compounds read low; activity change, negative = inhibition, % at 7.5 µM (by protocol); 0.77% of 300,000 active;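 active = more than half of replicate wells show activity change below -50%, luminescence cut by over half; inconclusive = some wells, but at most half, below -50%; inactive = no replicate well below -50%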;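 also: luciferase reports HSF-1 transcriptional activity via heat shock element; 0% = median of DMSO wells and -100% = zero luminescence signal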
# HSF-1 act = increases HSF-1 driven luciferase reporter signal. NIH3T3-HGL HSF-1 luciferase reporter, MG132, 8 h; 100% = twice DMSO control signal. activation, % at 9 µM. 1.7% of 300,000 active;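 active = mean replicate activation of at least 50% with a set share of replicates each reaching 50%; inconclusive = only one of those two conditions met; inactive = mean below 50% and too few replicates reaching it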;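 also: 0% = median of the neutral control wells and 100% = twice that signal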
# EBV LMP1 NFkB = reduces LMP1-driven NF-kappaB luciferase signal; inhibition, % at 12.5 µM; LMP1-induced NF-kappaB luciferase reporter cells, luminescence; AID 504558; 0.69% of 350,000 active; in the data active = inhibition above about 41%; inconclusive = no clear call, values can overlap the other calls;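 also: 0% = neutral control wells and 100% = reference inhibitor control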
# LGR2 antag = Drosophila LGR2 receptor signaling inhibition; AID 720647; 0.35% of 380,000 active; inhibition, % at 9.99 µM; HEK293 LGR2, CRE-luciferase, bursicon-stimulated, 4 h;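 active = drop in luminescence signal, shown as inhibition above about 50% in the replicate tests, limit read from the data, passing the limit was not always enough; inconclusive = probably only some replicates passing the limit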;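 also: agonist challenge used bursicon conditioned medium at about half maximal strength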
# TROY NFkB inh = blocks TROY-dependent signaling in reporter cells; 0.98% of 360,000 active; AID 1347056; inhibition, % at 10 µM; Q293 LMP1-TROYcd NF-kB luciferase reporter, 4 h;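 active = compounds whose plate-normalised and pattern-corrected inhibition of the luciferase reporter signal at the single screening dose is 50% or more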
# TWEAK-Fn14 inh = inhibitors of TWEAK-Fn14 interaction signaling | TWEAK-stimulated Fn14 reporter cells, luciferase luminescence, 8 h | AID 1159606 | 2% of 360,000 active | inhibition, % at 10 µM; in the data active = inhibition above about 50%
# Numbers without * were called inactive; ? = inconclusive; / = no result shown; ! = repeats disagree.
SMILES,HSF1 inh,HSF-1 act,EBV LMP1 NFkB,LGR2 antag,TROY NFkB inh,TWEAK-Fn14 inh
CCCc1cc(C(=O)Nc2ccc(C(=O)c3ccc(F)cc3)cc2)n(C)n1,-1,7,27,/,59*,50*
CCOC(=O)C1CCCN(CC(=O)Nc2c(C(=O)OC)[nH]c3ccc(C)cc23)C1 (configuration not stated),18,37,-2,/,-4,-13
C/C=C/c1ccc2c(c1)O[C@@H](CN(C)C(=O)Cc1ccncc1)[C@H](C)CN([C@H](C)CO)S2(=O)=O,/,/,/,-2,/,/
O=C(Nc1ccccc1)C1=C[C@@H](C2CCCCC2)C[C@@H](OCCCCO)O1,-41,-43,4,-17,67*,62*
Cc1ccc(N/N=C2\CS(=O)(=O)N(C)c3ccsc32)cc1,73,88*,-32,-7,6,-31
Cc1ccn2cc(-c3ccc(Br)cc3)nc2c1,-5,11,24,59*,33,73*
CCOC(=O)Cn1c(CCC(=O)O)ccc1-c1ccc(F)cc1,-77*,-82,5,0,-4,3
Clc1ccc(CN=C2Nc3ccccc3CS2)cc1,57,66*,-12,/,-27,-18
O=C1/C(=N\S(=O)(=O)c2cccs2)C([n+]2cccc(Cc3ccccc3)c2)=C([O-])c2ccccc21,88,139*,2,/,28,32
COc1ccc(N/C=C2\C(=O)CCc3c2oc2cc(Cl)c(O)c(Cl)c32)cc1,41,62*,-5,11,55*,0
Cc1cc(=O)n(CCO)c(O)c1C#N,-1,10,18,/,8,5
N/C(=N\OC(=O)COc1ccc2ccccc2c1Br)c1ccccn1,48,83*,-17,-156,-14,-29
C[C@@H]1CN([C@@H](C)CO)C(=O)c2cc(NS(=O)(=O)c3ccc(F)cc3)ccc2O[C@@H](C)CCCCO[C@@H]1CN(C)C(=O)CCC(F)(F)F,/,/,/,-16,/,/
CNC(=O)NC(=O)COC(=O)CCCSc1nc2ccccc2s1,-15,-24,9,/,40,59*
Cc1ccc(Nc2nc(CSc3nnc(-c4ccc(F)cc4)n3C)cs2)cc1,-12,-25,-34,-48,59*,64*
Cc1ccc(Sc2nc(-c3ccccc3)nnc2C(F)(F)F)cc1,88,151*,3,/,27,32
Cc1cc(=O)oc2cc(Oc3ncccn3)ccc12,-6,-15,45*,/,-1,-4
Cn1nnnc1Sc1ncnc2scc(-c3cccc(Br)c3)c12,/,/,78*,4,67*,99*
BrC(/C=N/Nc1nc(N2CCOCC2)nc(N2CCOCC2)n1)=C/c1ccccc1,47,64*,4,/,-8,-9
CCCn1c(/C=N/Nc2nc3ccccc3[nH]2)nc2ccccc21,/,/,47*,-10,-104,-68
Cc1cc(C)c(S(=O)(=O)/N=C2/C=C(Sc3ncn[nH]3)C(=O)c3ccccc32)cc1C,/,/,-2,6,59*,94*
CCCN(C)C[C@@H]1OCCCC[C@H](C)Oc2ccc(NC(=O)NC3CCCCC3)cc2C(=O)N([C@@H](C)CO)C[C@@H]1C,/,/,/,-2,/,/
Cc1noc(C)c1NC(=O)Nc1ccc2c(c1)C(=O)N([C@H](C)CO)C[C@H](C)[C@@H](CN(C)Cc1ccc3c(c1)OCO3)O2,/,/,/,-25,/,/
C[C@@H]1CN([C@H](C)CO)C(=O)c2cccc(NC(=O)c3ccncc3)c2O[C@H]1CN(C)Cc1ccc(-c2ccccc2)cc1,/,/,/,17,/,/
O=C(C[C@@H]1C[C@H]2c3cc(NC(=O)NC4CCCC4)ccc3O[C@H]2[C@H](CO)O1)NC1CCCC1,/,/,/,-2,/,/
SMILES,HSF1 inh,HSF-1 act,EBV LMP1 NFkB,LGR2 antag,TROY NFkB inh,TWEAK-Fn14 inh
CC(C)(C)c1ccc(-c2nnc3sc(-c4ccccn4)nn23)cc1,-53*,-60,5,14,72*,74*
COCC(=O)Nc1ccc2c(c1)OC[C@H](C)N(C(=O)C1CCCC1)C[C@H](C)[C@@H](OC)CN(C)C2=O,/,/,/,-2,/,/
COc1ccc(NC(=O)N(C)C[C@@H]2Oc3c(NC(=O)c4cnccn4)cccc3C(=O)N([C@@H](C)CO)C[C@@H]2C)cc1,/,/,/,8,/,/
CCn1cc(/C=C(\NC(=O)c2ccccc2F)C(=O)NCCCN2CCOCC2)c2ccccc21,-6,-8,1,6,-23,68*
COc1ccc2c3c(n(C)c2c1)[C@@H](CO)N(C(=O)Nc1ccc(F)cc1)CC31CCN(C(=O)Cc2ccncc2)CC1,/,/,/,-17,/,/
Cc1cc(C)cc(Nc2ccc(C(=O)O)cc2N)c1,1,24,-7,/,17,6
CCOC(=O)c1c(C)[nH]c(/C(C)=N/O)c1C,-4,12,-2,/,-1,10
C[C@@H]1CCCCO[C@@H](CN(C)S(=O)(=O)c2ccccc2)[C@H](C)CN([C@@H](C)CO)C(=O)c2cc(NS(=O)(=O)c3cccs3)ccc2O1,/,/,/,-11,/,/
COC(=O)[C@@H](Cc1c[nH]c2ccccc12)NC(=O)c1ccc2c(c1)OCO2,30,70*,-52,-20,6,11
Cc1ccccc1C(=O)Nc1ccc2c(c1)OCCO2,8,7,32,?,-12,58*
COc1ccc(C#Cc2ccc3c(c2)[C@@H]2[C@@H](CCN2C(=O)C2CCCC2)[C@H](CO)N3)cc1,/,/,/,7,/,/
COc1cccc(/C=C/C(=O)OCC(=O)c2c[nH]c3ccccc23)c1OC,4,27,-1,/,34,55*
CC(=O)NC(c1ccc2ccccc2c1)c1ccc2cccnc2c1O (configuration not stated),-24,-21,49*,20,35,10
O=C(CCCc1ccccc1)Nc1ccc2c(c1)OCCO2,36,75*,-14,15,3,34
Nn1c(SCc2ccccc2)nnc1-c1ccco1,-68*,-74,-6,2,-18,-37
CCCC(=O)Nc1ccc2c(c1)OC[C@H](C)N(C(=O)CC)C[C@H](C)[C@H](OC)CN(C)C2=O,/,/,/,1,/,/
Cc1cccc(CN2C(=O)/C(=C\c3ccc(C(=O)NCCN4CCOCC4)cc3)Sc3ccccc32)c1,0,6,6,/,62*,41
O=C(/C=C/c1ccc(F)cc1)NC(=S)NC1CCCCC1,1,1,-3,3,-48,-15
C[C@@H]1CN([C@@H](C)CO)C(=O)c2cc(NC(=O)Nc3ccc(F)cc3)ccc2O[C@@H](C)CCCCO[C@H]1CN(C)Cc1ccccc1,/,/,/,28,/,/
CCNC(=O)C[C@H]1CC[C@@H]2[C@H](COC[C@H](O)CN2C(=O)Nc2ccc3c(c2)OCO3)O1,/,/,/,-16,/,/
CCOc1ccc(N2C(=O)/C(=C\c3ccc(O)c(OC)c3)S(=O)(=O)C2c2cccc([N+](=O)[O-])c2)cc1 (configuration not stated),50,112*,-2,26,12,9
